Shown are actives, neighbours in structure and some others; about 19% of the full set was active somewhere.
DT40 TDP1 no CPT: qHTS for Inhibitors of human tyrosyl-DNA phosphodiesterase 1 (TDP1): qHTS in cells in absence of CPT; DT40 Tdp1-/- hTDP1 cells, no CPT, ATP luminescence, 48 h; Potency, µM (top dose mostly 46.2 µM), actives largely listed as inhibitors; 15% of 420,000 active; note: nearly all actives have a fitted effect of over 55% in size
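Growth of hTDP1-complemented DT40 Tdp1-knockout cells is measured by ATP luminescence after at least 48 hr compound exposure at 37 °C, with DMSO substituting for the 20 nM CPT used in the parallel screen.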
VP16 counter: Gal4-VP16 reporter inhibition counter-screen | Drosophila S2 Gal4-VP16 UAS-luciferase, luminescence, 20 h | AID 2546 | Potency, µM (top dose mostly 53.6 µM), actives largely listed as inhibitors | 3.5% of 310,000 active;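 note: Gal4-VP16 expression switched on by copper sulfate through the metallothionein promoter; nearly all actives have a fitted effect of over 50% in size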
TDP1 inh: TDP1 (human) enzyme inhibition | Q9NUW8 | recombinant TDP1, AlphaScreen DNA substrate cleavage | Potency, µM (top dose mostly 130 µM), most hits filed as inhibitors | 0.28% of 350,000 active; note: nearly all actives have a fitted effect of over 40% in size
Target sequence (Q9NUW8 whole entry, looked up): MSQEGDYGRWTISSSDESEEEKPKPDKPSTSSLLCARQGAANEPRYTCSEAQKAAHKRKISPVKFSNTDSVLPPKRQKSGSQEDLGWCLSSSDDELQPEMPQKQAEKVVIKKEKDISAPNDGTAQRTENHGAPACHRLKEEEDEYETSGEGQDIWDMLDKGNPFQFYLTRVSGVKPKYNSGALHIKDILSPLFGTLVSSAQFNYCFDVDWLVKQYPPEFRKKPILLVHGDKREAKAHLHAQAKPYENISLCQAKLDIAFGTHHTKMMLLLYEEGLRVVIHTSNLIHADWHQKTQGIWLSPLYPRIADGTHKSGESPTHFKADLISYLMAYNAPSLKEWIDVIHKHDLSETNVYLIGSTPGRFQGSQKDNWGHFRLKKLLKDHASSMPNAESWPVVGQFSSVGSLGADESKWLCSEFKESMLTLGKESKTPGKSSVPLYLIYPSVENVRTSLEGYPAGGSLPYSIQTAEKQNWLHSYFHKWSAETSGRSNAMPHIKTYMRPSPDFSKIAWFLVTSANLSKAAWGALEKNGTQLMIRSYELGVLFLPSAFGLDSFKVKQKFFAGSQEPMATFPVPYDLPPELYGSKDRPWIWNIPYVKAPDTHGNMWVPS
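Here, a 5' biotin and 3' phosphotyrosine-FITC DNA oligonucleotide reports Tdp1 activity: intact substrate bridges AlphaScreen beads, while cleavage leaves a 3' phosphate and drops signal. All incubations at room temperature.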
TDP1 cell CPT: DT40-hTDP1 cell growth loss with CPT | Potency, µM (doses to about 46.2 µM), hits mostly inhibitors | AID 686979 | chicken DT40 Tdp1-/-;hTDP1 cells + 20 nM CPT, ATP luminescence, 48 h | 12% of 420,000 active; note: nearly all actives have a fitted effect of over 55% in size
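Cell growth measured by CellTiter-Glo luminescence after a minimum 48 h, 37 C compound exposure with 20 nM CPT in Tdp1-knockout DT40 cells stably expressing hTDP1, seeded 400/well; qHTS titration format.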
RORg inh: ROR gamma (mouse) transcription inhibition; Drosophila S2 Gal4-RORgamma UAS-luciferase reporter, 20 h; Potency, µM (series often up to 53.6 µM), hits mostly inhibitors; P51450; AID 2551; 5.4% of 310,000 active; note: nearly all actives have a fitted effect of over 60% in size
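Luminescence from a UAS-regulated Photinus luciferase reporter in stably transfected Drosophila Schneider cells is measured; decreased signal marks ROR gamma inhibition. Fusion expression is induced by 700 uM copper sulfate for 20 hr.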
A number is an active result; – = inactive; ? = inconclusive; · = no result given; [ ] = remark or other dose. Calls come from the whole dose curve; as a rule, active = well fitted curve in the direction sought with a large enough effect; inconclusive = small, poorly fitted or top-dose-only effect, or another doubt; inactive = no such curve, though single readings can be large; an effect the other way counts as inactive or inconclusive.

SMILES	DT40 TDP1 no CPT	VP16 counter	TDP1 inh	TDP1 cell CPT	RORg inh
CCOC(=O)C(=O)N(C)c1c(CC)nc2c(OCc3ccccc3OC)cccn12	?	·	·	–	·
COc1cccc(-c2ncc3ccccc3c2COC(=O)N2CCCCC2)c1	16µM	·	–	?	·
CCCSc1nnc(Sc2nnnn2-c2ccccc2)s1	2.9µM	–	–	4.6µM	1.6µM
CC(C)(C)c1ccc(-c2ccc3c(c2)S(=O)(=O)c2ccccc2C3=O)cc1	23µM	·	·	?	·
CC(C)(C)c1ccc(C(=O)Nc2ccc(C(=O)N3CCCC3)cc2)cc1	23.1µM	–	–	20.6µM	?
COc1ccc(NC(=O)CN(C)CC(=O)Nc2ccc(Cl)cc2[N+](=O)[O-])cc1	?	–[10 µM]	–	?	?
CCOC(=O)c1cc(-c2ccc(OC)cc2)n(CCC(=O)NCCN2CCC(C)CC2)c1C	?	–	–	?	–
CN(C)c1ccc(-c2n[nH]c(=S)n2-c2ccccc2)cc1	–	?	–	–	2.2µM
Cc1c(C(=O)N2CCN(c3ccccc3)CC2)sc2nc3n(c(=O)c12)CCC3	–	–	–	–	–
CCN(CC)S(=O)(=O)c1ccc(C(=O)NC(C)(C)C)cc1	–	–	–	–	–
CCCn1c(SCC(=O)Nc2cccc(S(=O)(=O)N3CCCC3)c2)n[nH]c1=O	–	–	–	–	–
CCC1CN(C(=O)N2CCC(C(=O)NCc3ccc(OC)cc3OC)CC2)c2ccccc2O1 (stereo not given)	–	–	–	?	–
COc1ccc(/C=C(/NC(=O)c2ccc(Br)cc2)C(=O)N2CCOCC2)cc1	–	–	–	–	–
CNC(=S)N/N=C/c1cn(Cc2c(F)cccc2Cl)c2ccccc12	12µM	5µM	–	?	0.45µM
CC(C)CCNC(=O)c1cc(Sc2ccc(F)cc2F)nc2ccccc12	?	·	–	?	·
CN(C)CCOc1ccc2c(c1)C(=O)C(=Cc1ncc([N+](=O)[O-])n1C)C2	0.13µM	·	·	0.146µM	·
COc1ccc(C)cc1S(=O)(=O)N(CC(=O)Nc1ccc2c(c1)OCCO2)Cc1ccccc1	?	–	–	10µM	–
CN(CC(=O)Nc1ccc(Cl)c(C(F)(F)F)c1)C(=O)c1cccc2cccnc12	23µM	·	–	?	·
c1ccc(CNc2ncnc3scc(-c4cccs4)c23)nc1	9.2µM	?	–	10µM	?
O=C(Nc1nnc([C@H]2C[C@H](O)[C@@H](CO)O2)s1)Nc1cccc(Cl)c1Cl	–	·	·	–	·
Cc1cccc(NC(=O)C2(C)Cc3ccccc3C(=O)O2)c1 (stereo not given)	?	·	–	–	·
O=C(CN1CCC(n2nnc3cc(F)ccc32)CC1)N1CCc2ccccc2C1	15µM	–	–	?	–
CCC(C(=O)N1CC2(C)CC1CC(C)(C)C2)N1C(=O)c2ccccc2C1=O (stereo not given)	?	–	–	?	?
COc1cccc(/C=C2/Sc3ccc(C(=O)NCCN4CCCCCC4)cc3NC2=O)c1	?	?	–	?	?
O=C(OCc1nc2ccc(Cl)cc2n1CCO)c1ccccc1	–	?	–	–	–
SMILES	DT40 TDP1 no CPT	VP16 counter	TDP1 inh	TDP1 cell CPT	RORg inh
CN(C)S(=O)(=O)c1ccc(C(=O)Nc2nc3ccccc3[nH]2)cc1	–	?	–	–	11.2µM
COc1cc(C(=O)N/N=C/c2ccc(OC(=O)c3cccc(C)c3)cc2)ccc1O	–	–	–	–	–
CC(=O)Nc1cccc(NC(=O)C(=O)NCCc2sc(-c3ccccc3)nc2C)c1	1.16µM	·	–	1.46µM	·
CC(C(=O)Nc1cccc([N+](=O)[O-])c1)n1nnc2ccccc21 (stereo not given)	–	–	–	–	–
O=C(NCc1ccc(Cl)cc1)C1CCCN(c2ncnc3onc(-c4ccc(F)cc4)c23)C1 (stereo not given)	23µM	·	–	21µM	·
CC(CCC(=O)NN)C1CCC2C3CCC4CC(O)CCC4(C)C3CCC12C (stereo not given)	25.9µM	·	·	–	·
CCOc1cc(C2C(C(=O)c3ccc(C)o3)=C(O)C(=O)N2CCc2ccccc2)ccc1O (stereo not given)	–	–	–	–	–
O=S1(=O)N[C@H](Cc2ccccc2)COc2cc(N3CCN(Cc4ccccc4F)CC3)ccc21	16µM	·	·	?	·
CC1CC(C)CN(CCCNC(=O)C2CCN(c3ncnc4c3sc3cccc(F)c34)CC2)C1 (stereo not given)	·	–	–	·	–
Cc1c(C(=O)N(C)c2cccc(C(F)(F)F)c2)sc2nc3n(c(=O)c12)CCCCC3	14.6µM	·	–	?	·
CCN1C(=O)c2cccc3c(N)ccc(c23)C1=O	?	–	·	–	–
COC(=O)c1sccc1S(=O)(=O)N(CC(=O)Nc1cc(C)ccc1C)c1ccc(C)c(C)c1	21µM	·	–	21µM	·
O=C(NCC1CC1)c1cc2c(c(-c3cccc(-c4ccccc4F)c3)n1)[C@H](CCO)N(C(=O)CC1CC1)C2	18.4µM	·	·	?	·
COC(=O)C1=C(C)N(Cc2ccccc2)C(=S)N[C@H]1c1cccc(C(F)(F)F)c1	?	10µM	–	?	3.5µM
Clc1ccccc1N=C1NN=C(c2cccs2)CS1	–	?	–	–	11µM
CCOC(=O)c1cc(-c2ccc(OC)cc2)n(CCC(=O)NC2CCN(Cc3ccccc3)CC2)c1C	21µM	–	–	?	–
Cc1ccccc1CN1C(=O)c2ccccc2Sc2ccc(C(=O)NC3CCCC3)cc21	?	·	–	16.4µM	·
CC(=O)c1cc(-c2ccccc2)n(CC(=O)Nc2cccc(C)c2C)c1C	–	–	–	–	–
CCOC(=O)c1c(NC(=O)CSc2nc3ccccc3s2)sc(C(C)=O)c1C	16.4µM	?	–	7.31µM	–
O=C(CN1CCCCCC1)Nc1ccc(Oc2ccccc2)cc1	?	–	–	–	–
Cc1c(C(=O)O)cccc1-n1c(C)cc(/C=N/Nc2ccc([N+](=O)[O-])cn2)c1C	–	–	–	–	–
CCOC(=O)c1[nH]c2ccc(F)cc2c1NC(=O)c1cc(OC)c(OC)c(OC)c1	23µM	–	–	?	–
CCOC(=O)Cc1csc(NC(=O)CSc2nnc(-c3ccc(F)cc3)o2)n1	–	?	–	–	3.98µM
Cc1cccc(-c2noc(-c3ccc(N4CCN(C)CC4)c([N+](=O)[O-])c3)n2)c1	23µM	·	–	?	·
C/C(=C\C(=O)c1ccccc1)Nc1ccc(O)cc1	?	–	–	–	?
Cc1ccc(NC(=S)NC2CCN(Cc3ccccc3)CC2)cc1C	26µM	?	–	?	11µM
Cc1onc(-c2ccccc2)c1C(=O)OCC(=O)c1ccccc1	?	–	–	–	–
Cc1cc(NS(=O)(=O)c2ccc(NC(=O)COc3ccccc3C(C)C)cc2)no1	–	–	–	–	?
COC(=O)C1CCN(C(=O)Cc2c(OC)ccc3cc(Br)ccc23)CC1	?	?	–	18.4µM	–
O=C(NCC1CC1)c1cc2c(c(-c3cccc(-c4ccccc4F)c3)n1)[C@@H](CCO)N(C(=O)CC1CC1)C2	?	·	·	20.6µM	·

Bioassay records: PubChem BioAssay, National Center for Advancing Translational Sciences (NCATS)
